Among the data in PubChem BioAssay (NCATS) are Potency values, retold here.

Structures are written as SMILES. Values joined by “and” are separate entries in the source; they are usually repeats but may differ in a detail not shown here. Equal entries are not always repeated. Records with an inconclusive call do not appear. A call without a number means that no potency is given here. Where a structure was tested more than once in an assay, its records may differ in their call. Active and inactive are the calls of the source. Calls follow the shape of the dose curve; as a rule, active = well fitted cell-killing curve with a large enough effect; inconclusive = small, poorly fitted or top-dose-only effect, or effect the other way; inactive = no such curve, though single readings can be large or run the other way.
Potency is read from the fitted curve at half-maximal effect.

A short description of the assay: Viability qHTS for spleen associated tyrosine kinase inhibitor (SYKi) naive MV4-11 cells (AID 1963823). Also: nearly all actives have a fitted effect of over 40% in size. The following applies: MV4-11 AML viability, CellTiter-Glo luminescence, 72 h; series mostly up to 45 µM. The text has this:
Department of Medicine, Hematology/Oncology
University Hospital Frankfurt, Germany.
Trials have shown promising clinical activity of the selective SYK inhibitor entospletinib in patients with high expressing HOXA9/MEIS1 acute leukemias. As the development of resistance mechanisms is a common problem in the use of targeted drugs, we performed a chemical library screen to identify drug sensitivities in SYK inhibitor resistant AML cells. […] Glucocorticoids are potent immunosuppressants which work in part by inhibiting the transcription of cytokine genes.
Described herein is a viability screen to look for activity in the SYK inhibitor naive cell line against four NCATS compound libraries (MIPE 5.0, NPC, NPACT, and Kinase) totaling 11372 compounds. Active hits were reacquired for confirmation and further secondary assay testing.
SEQUENCE No. (e.g., 1, 2, 3, etc.); […] (e.g., Cells, Incubation, Reagent, etc.); VALUE; DESCRIPTION.
1; Media; 2uL; white, solid-bottom Corning assay plate.
2; Compounds; 23nL; Echo acoustic dispenser.
3; Cell; 5uL; 500 cells per well.
4: Incubation; 72hr; 37 C, 5% CO2, 95% humidity.
5; Reagent; 3uL; CellTiter-Glo reagent (Promega).
6; Incubation; 10min; room temperature.
7; Detection; Luminescence; ViewLux plate reader (PerkinElmer).
NOTES (numbers refer to Sequence numbers above
1. Quantitative high-throughput screening (qHTS) of small molecule compounds was conducted on naive SYKi MV4-11 cell line.
2. Twenty-three nanoliter of small molecule compounds were added to each assay plates using the Echo acoustic dispenser (Beckman Coulter).
3. Cells were seeded into the assay plates at a final density of 500 cells in 5uL of media per well using the Multi-drop Combi dispenser.
4. Plates were covered with stainless steel gasketed lids and incubated for 72 hours at standard cell culture conditions.
5. Viability was assessed by adding 3uL of CellTiter-Glo detection reagent (Promega).
6. Plates were covered with gasket lids and incubated for 10 minutes at room temperature.
7. Luminescence was measured on a ViewLux plate reader (PerkinElmer).
As to `CC(C)(C)c1nc2c3cc[nH]c(=O)c3c3cc(F)ccc3c2[nH]1`, the Potency was 0.411 µM (active).
The result for `COc1ccc(/C=C\c2cc(OC)c(OC)c(OC)c2)cc1O` reads 0.0053 µM (active); that for `CC1=CC(=O)CC(C)(C)[C@H]1/C=C/C(CO)O[C@@H]1O[C@H](CO)[C@@H](O)[C@H](O)[C@H]1O` (stereo not given in full), “inactive”.
For `CCOc1ccccc1OCC1CNCCO1` (stereo not given) the value was “inactive”; for `CC1=C(C(=O)Nc2cc(Cl)ccc2Cl)C(c2ccco2)C2=C(CCCC2=O)N1` (stereo not given), 14.6 µM (active).
As to `C/C=C1\[C@H](O[C@@H]2O[C@H](CO)[C@@H](O)[C@H](O)[C@H]2O)OC=C(C(=O)OC)[C@H]1CC(=O)O`, the Potency entry is “inactive”.
For `CC1(C)CC2C(O)C3=C(CC(C)(O)C2C1)C(=O)OC3` (stereo not given) the value was “inactive”.
For `CN[C@H]1CN(c2ccc3c(=O)c(C(=O)O)cn(-c4nccs4)c3n2)C[C@@H]1OC` the value was 0.605 µM (active); for `CC(C)OC(=O)C1=CN(C(=O)c2ccc(F)c(F)c2)CC(C)(C)c2c1[nH]c1ccccc21`, 8.33 µM (active); for `O=C(O)/C=C/c1ccc(-c2ccc(O)c(C34CC5CC(CC(C5)C3)C4)c2)cc1`, 0.184 µM (active).
For `CN1CCN(Cc2ccc(NC(=O)Cc3ccc(Oc4cc(NC(=O)C5CC5)ncn4)cc3)cc2C(F)(F)F)CC1`, the Potency result was “inactive”.
For `NCCS(=O)(=O)O` the value was “inactive”; for `C=C(C(=O)O)[C@@H]1CC[C@@]2(C)CC[C@@H](O)C(=C)C2C1` (stereo not given in full), “inactive”; for `CC[C@H](CC[C@@H](C)[C@H]1CC[C@H]2[C@@H]3CC=C4C[C@@H](O)CC[C@]4(C)[C@H]3CC[C@]12C)C(C)C`, “inactive”.
For `C/C(=C/CO)CC[C@@H]1[C@@]2(C)CCC[C@](C)(C(=O)O)C2CC[C@@]1(C)O` (stereo not given in full) the value was “inactive”; for `O=C(O)[C@@H](O)[C@H](O)[C@H](O)[C@@H](O)C(=O)O`, “inactive”; for `CCCCCCCCCCCC[N+](C)(C)Cc1ccccc1`, 6.68 µM (active).
`CN(C)CCOC(=O)C(c1ccccc1)C1(O)CCCC1` (stereo not given): the Potency entry was “inactive”.
For `C[C@H]1CN(C[C@H](Cc2ccccc2)C(=O)NCC(=O)O)CC[C@@]1(C)c1cccc(O)c1` the value was “inactive”; for `CCc1nn(CCO)c(CC)c1Oc1cc(C#N)cc(C#N)c1`, “inactive”; for `COc1cc(NC(=O)Nc2cccc(CNC(=O)O[C@H]3CCOC3)c2)ccc1-c1cnco1`, 1.3 µM (active).
For `COc1ccc(N2CCN(CCCNC(=O)Cn3c(=O)c4cccn4c4c(C)ccnc43)CC2)cc1` the value was “inactive”; for `COc1cc(-c2cc(-c3cccc(O)c3)cnc2N)cc(OC)c1OC`, 11.6 µM (active); for `O=C(N[C@H]1CCC[C@H](CO)C1)C1CCN(c2nc3cc(Cl)c(-c4ccc(Cl)cc4)cc3o2)CC1`, 16.6 µM (active).
For `COC(=O)N[C@H](C(=O)N[C@@H](Cc1ccccc1)[C@@H](O)CN(Cc1ccc(-c2ccccn2)cc1)NC(=O)[C@@H](NC(=O)OC)C(C)(C)C)C(C)(C)C` the value was “inactive”; for `CO/N=C(/C(=O)N[C@@H]1C(=O)N2C(C(=O)[O-])=C(C[n+]3ccn4ncccc43)CS[C@H]12)c1nsc(N)n1`, “inactive”; for `CC(C(=O)O)c1cccc(C(=O)c2ccccc2)c1` (stereo not given), “inactive”.
In the case of `C/C=C/C1=CC2=C(CO1)C(=O)C(C)(O)C(OC(=O)c1c(C)cc(OC)cc1O)C2` (stereo not given), the Potency is 6.4 µM (active).
For `COc1cc(NS(=O)(=O)c2ccc(N)cc2)ncn1` the value was “inactive”.
Take `CNC(=O)c1nn(C)c2c1C(C)(C)Cc1cnc(Nc3ccc(N4CCN(C)CC4)cc3)nc1-2`: the Potency was 51.7 nM (active) and 74.2 nM (active).
For `CN(C)CCN(Cc1ccccc1)c1ccccn1` the value was “inactive”; for `OC[C@H](Cc1ccccc1)Nc1nc(Oc2ccc3c(c2)CCC3)nc2c1ncn2Cc1ccc(-c2ccccc2)cc1`, 13.2 µM (active).
For `Cc1cn(-c2cc(NC(=O)c3ccc(C)c(Nc4nccc(-c5cccnc5)n4)c3)cc(C(F)(F)F)c2)cn1` the value was “inactive and 2.35 µM (active)”; for `CCN1CCC[C@H]1CNC(=O)c1c(OC)ccc(Br)c1OC`, 6.68 µM (active).
Take `C[C@]12CCC3[C@@H](CC[C@H]4NC(=O)C=C[C@]34C)[C@@H]1CC[C@@H]2C(=O)Nc1cc(C(F)(F)F)ccc1C(F)(F)F` (stereo not given in full): the Potency is 10.5 µM (active).
The result for `CC1OC(OC2CCC3(C)C(CCC4(C)C3CC=C3C5CC(C)(C)CCC5(C(=O)OC5OC(CO)C(O)C(O)C5O)CCC34C(=O)O)C2(C)C)C(O)C(O)C1O` (stereo not given) reads “inactive”; that for `O=C(Cc1ccc(-c2ccc(OCCN3CCOCC3)cc2)cn1)NCc1ccccc1`, 231 nM (active) and 93.4 nM (active); that for `OC[C@H]1O[C@@H](OC[C@H]2O[C@@H](OCc3ccccc3)[C@H](O)[C@@H](O)[C@@H]2O)[C@H](O)[C@@H](O)[C@@H]1O`, “inactive”.
Regarding `C#C[C@]1(OC(C)=O)CC[C@H]2[C@@H]3CCC4=C/C(=N/O)CC[C@@H]4[C@H]3CC[C@@]21CC`, the Potency is 26.6 µM (active).
In the case of `CCC(=O)NCC[C@@H]1CCc2ccc3c(c21)CCO3`, the Potency result is “inactive”.
